Source: the supplement of paper PMC6555819

Columns and labels:
Assay in all cases: PBM binding z-score (relative to random genomic background probes); higher = stronger binding; sequences stand for … in GC…GCGATTGACAGCGTAGAATGAAGG
[1] = tested on: PPARg:RXRa DBDmut IVT, anti-RXR (DBD mutation: RXRa K156A/R161A, NR concentration 270 nM, RXRa partner concentration 90 nM)
In short: (§1)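 Probes were double-stranded and carried 34-nt variable regions with direct-repeat seeds, single-nucleotide variants, half-site ablations and random human genomic background sequences, printed on custom Agilent 4×180K protein-binding microarrays. Arrays were incubated 1 h with ligand-free nuclear receptor dimers in PBS pH 7.4, 2% milk, 0.02% Triton X-100, 1 mM DTT, 0.2 mg/mL BSA and 0.4 mg/ml salmon testes DNA. Antibodies against each partner (one per run) detected binding, and scanned fluorescence was regression-normalized. Binding z-scores use the random background probes as reference.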

[2] = tested on: PPARg:RXRa IVT, anti-PPARg (NR concentration 270 nM, RXRa partner concentration 90 nM)
In short: as §1

[3] = tested on: PPARg DBDmut:RXRa IVT, anti-PPARg (DBD mutation: PPARg1 K132A/R137A, NR concentration 270 nM, RXRa partner concentration 90 nM)
In short: as §1

[4] = tested on: PPARg DBDmut IVT, anti-PPARg (DBD mutation: PPARg1 K132A/R137A, NR concentration 270 nM)
In short: as §1

[5] = tested on: PPARg homodimer (NR concentration 180 nM)
In short: as §1

[6] = tested on: PXR:RXRa (NR concentration 270 nM, RXRa partner concentration 90 nM)
In short: as §1

[7] = tested on: PXR homodimer (NR concentration 270 nM)
In short: as §1

[8] = tested on: RARa:RXR (NR concentration 270 nM, RXRa partner concentration 90 nM)
In short: as §1

[9] = tested on: RARa homodimer (NR concentration 270 nM)
In short: as §1

[10] = tested on: RARb:RXRa (NR concentration 270 nM, RXRa partner concentration 90 nM)
In short: as §1

[11] = tested on: RARb homodimer (NR concentration 270 nM)
In short: as §1

[12] = tested on: RARg:RXRa (NR concentration 270 nM, RXRa partner concentration 90 nM)
In short: as §1

[13] = tested on: RARg homodimer (NR concentration 270 nM)
In short: as §1

[14] = tested on: RXRa DBDmut IVT, anti-RXR (DBD mutation: RXRa K156A/R161A, NR concentration 90 nM)
In short: as §1

[15] = tested on: RXRa homodimer (NR concentration 180 nM)
In short: as §1

[16] = tested on: THRa:RXRa (NR concentration 90 nM, RXRa partner concentration 90 nM)
In short: as §1

[17] = tested on: THRa homodimer (NR concentration 90 nM)
In short: as §1

[18] = tested on: VDR homodimer (NR concentration 270 nM)
In short: as §1

Sequence | PBM binding z-score [1] | PBM binding z-score [2] | PBM binding z-score [3] | PBM binding z-score [4] | PBM binding z-score [5] | PBM binding z-score [6] | PBM binding z-score [7] | PBM binding z-score [8] | PBM binding z-score [9] | PBM binding z-score [10] | PBM binding z-score [11] | PBM binding z-score [12] | PBM binding z-score [13] | PBM binding z-score [14] | PBM binding z-score [15] | PBM binding z-score [16] | PBM binding z-score [17] | PBM binding z-score [18]
CCTTACGGGTCAAGGTTATAGGACGGGTGGTACG | 1.92 | 3.64 | 0.411 | -0.184 | 2.15 | 3.39 | 0.631 | 4.15 | 0.493 | 4.13 | 3.29 | 4.91 | 5.12 | 0.475 | 5.36 | 3.06 | 0.968 | 1.51
AGAACGGGGGCAATGAGTTGATAGCACGGGTGGC | 4.36 | 5.56 | 9.77 | 9.9 | 1.96 | 3.74 | 6.38 | 2.68 | 1.18 | 3.02 | 1.83 | 2.87 | 2.43 | 3.17 | 2.3 | 2.45 | 1.33 | 5.08
TGTCAAAGTTCAAAGGTAAGGTAAGTATCCACAC | 0.662 | 4.2 | 2.56 | 2.04 | 6.17 | 5.8 | 5.17 | 6.32 | 2.15 | 5.2 | 3.83 | 6.22 | 6.55 | 4.48 | 7.16 | 3.5 | 0.924 | 4.14
GATACCGGGTCAAGGCCAGAGTACGCGTATTGAT | 2.4 | 4.67 | 0.967 | 0.0234 | 0.895 | 2.62 | 0.124 | 2.97 | 0.054 | 3.9 | 3.05 | 4.34 | 3.93 | 0.478 | 4.58 | 3.49 | 1.25 | 1.07
ACAAGTTGGTCAGCTGAGGTCACACACAATTCGG | 1.87 | 2.89 | 0.789 | 1.03 | 2.69 | 5.44 | 2 | 4.44 | 1.01 | 3.65 | 4.58 | 4.2 | 3.99 | 2.18 | 4.19 | 5.13 | 5.16 | 3.37
CGAACGAGGGCATGAGTTGATAGGAAATGCCGAT | 2.5 | 1.68 | -1.02 | -0.376 | 0.547 | 0.35 | 0.349 | 0.4 | -0.46 | 1.88 | 0.511 | 1.1 | 1.71 | 2.4 | 0.923 | 1.07 | -0.419 | 1.41
ATATGTAGGTTACATCCAGGTCATTCAGGCTATG | 7.73 | 7.59 | 2.75 | 2.95 | 2.59 | 3.82 | 4.54 | 3.35 | 1.06 | 2.53 | 3.23 | 3.8 | 2.4 | 1.19 | 2.91 | 4.23 | 3.46 | 2.88
CAAACTAGGTCAAACGTCAAAGTCGAGCCAACCA | 8.33 | 8.65 | 4.47 | 4.15 | 2.05 | 2.38 | 0.241 | 3.65 | 0.354 | 4.21 | 2.99 | 4.6 | 4.53 | 2.28 | 4.16 | 3.13 | 0.831 | 1.04
AGAATGAGGTTGAGATCAGGGAAACAGAATACAT | -0.749 | -0.0669 | 0.897 | 0.0775 | 0.146 | 0.154 | 0.387 | 0.681 | 0.16 | 0.263 | 0.193 | 0.514 | 0.477 | -0.1 | 0.612 | 1.35 | -0.0652 | 0.0379
ATACCAAGGTGATCGTGAGATCGTTGATACTAAC | 0.453 | 1.18 | 0.758 | 0.465 | 0.145 | -0.151 | -0.339 | 0.227 | 0.462 | 0.492 | 0.108 | 0.309 | 0.133 | 0.00637 | 0.0742 | 0.704 | 0.421 | 0.0841
GCTAGTTGGTCAGTATAAGGTCACACACCGGTCG | 1.28 | 2.3 | 0.282 | 0.251 | 4.01 | 4.26 | 1.61 | 4.86 | 2.27 | 3.5 | 4.41 | 4.28 | 3.75 | 0.514 | 3.9 | 4.29 | 5.46 | 2.76
CCTACTGGGCCATCAGGTAATTGATATCAACGTT | 4.07 | 4.05 | -0.379 | 0.313 | 0.173 | -0.337 | -0.167 | -0.328 | -0.0481 | 0.0726 | 0.184 | -0.0181 | 0.255 | -0.203 | -0.166 | 0.522 | 0.334 | -0.212
CCTGCTAGGTCATGGGCAGCTAATCTACAGTATG | 4.17 | 3.73 | 0.149 | -0.33 | 1.36 | 1.1 | -0.682 | 2.68 | 0.607 | 3.83 | 2.79 | 4.04 | 4.39 | 1.05 | 2.83 | 2.89 | 0.639 | -0.0786
CCGACTGGAGCATAAGGTTACCATAAGCCAGCCC | 0.771 | 0.172 | -0.467 | -1.49 | -0.0887 | 0.241 | -0.0972 | 1.11 | 0.0423 | 0.916 | 1.28 | 0.447 | 0.266 | 0.0357 | 0.901 | 1.96 | 1.77 | 0.144
CAAACTAGGTCAACGTCAAAGTCGGTTTGTGCCA | 8.75 | 8.75 | 5.16 | 4.41 | 2.59 | 1.58 | 0.241 | 2.38 | 0.739 | 4.11 | 3.56 | 4.05 | 4.97 | 1.68 | 2.9 | 3 | 1.02 | 1.07
